Screening data deposited in PubChem by National Center for Advancing Translational Sciences (NCATS).
DT40 TDP1 no CPT – qHTS for Inhibitors of human tyrosyl-DNA phosphodiesterase 1 (TDP1): qHTS in cells in absence of CPT; DT40 Tdp1-/- hTDP1 cells, no CPT, ATP luminescence, 48 h; Potency, µM (series often up to 46.2 µM), for inactives: at the highest dose activity change, negative = growth inhibition, most hits filed as inhibitors; hit rate 15% among 420,000; further: potency means the concentration at half of the fitted maximal effect; nearly all actives have a fitted effect of over 55% in size
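No-CPT arm: Tdp1-/-;hTDP1 DT40 cells (400/well) plus compounds, incubated ≥48 hr at 37 °C. Readout CellTiter-Glo luminescence.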
HT1080 IDH1KD tx – qHTS for induction of synthetic lethality in tumor cells producing 2HG: qHTS for the HT-1080-IDH1KD cell line. HT-1080 IDH1 knockdown viability, ATP luminescence, 48 h. Potency, µM (highest dose often 46.1 µM), for inactives: at the top dose activity, negative = toxicity, actives largely listed as cytotoxic. hit rate 2% among 360,000. AID 686971, 2013;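 further: potency means the concentration at half of the fitted maximal effect; 0% = DMSO wells and -100% = cell-free medium wells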
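Viability of IDH1-knockdown HT-1080 fibrosarcoma cells was assessed by CellTiter-Glo after 48 h at 37 °C with titrated compound; concentration-effect curves were classified by fit quality and response size.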
IL1B secr inh – qHTS for Inhibitors of Inflammasome Signaling: IL-1-beta AlphaLISA Primary Screen. THP-1 LPS/ATP IL-1B secretion, AlphaLISA, 16 h; active compounds read low. activity change, % at 57.5 µM. hit rate 4.7% among 360,000; in the data active means activity change below about -50%; inconclusive means mostly about -30% to -49%
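THP-1 cells pretreated 1 hr with compounds (up to 57.5 uM final), then stimulated with LPS (250 ng/mL final) plus ATP (1.25 mM final); secreted IL-1B measured by AlphaLISA after 16 hr, decreased signal indicating inhibition.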
HT1080NT lethal – qHTS for induction of synthetic lethality in tumor cells producing 2HG: qHTS for the HT-1080-NT fibrosarcoma cell line. HT-1080-NT fibrosarcoma viability, CellTiter-Glo ATP luminescence, 48 h. Potency, µM (doses to about 46.1 µM), for the others: at the top dose activity, negative = less viability, actives largely listed as cytotoxic. hit rate 1.6% among 360,000;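 further: NT is the 2HG producing partner of a matched IDH1 knockdown line; potency means the concentration at half of the fitted maximal effect; 0% = DMSO-treated cells and -100% = media-only wells without cells; nearly all actives have a fitted effect of over 55% in size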
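Viability of the 2HG-overproducing fibrosarcoma line after 48 hours of compound exposure at 37 degrees C was determined by luminescence with CellTiter-Glo, and concentration-effect curves were then fitted and categorized.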
TDP1 cell CPT – qHTS for Inhibitors of human tyrosyl-DNA phosphodiesterase 1 (TDP1): qHTS in cells in presence of CPT | AID 686979, 2013 | Potency, µM (titrated, usually from 46.2 µM), for the others: top-dose activity change, negative = growth inhibition, hits mostly inhibitors | chicken DT40 Tdp1-/-;hTDP1 cells + 20 nM CPT, ATP luminescence, 48 h | hit rate 12% among 420,000; further: potency means the concentration at half of the fitted maximal effect; nearly all actives have a fitted effect of over 55% in size
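Chicken DT40 Tdp1-/- cells complemented with human TDP1, 400 cells/well, exposed to compounds plus 20 nM camptothecin for at least 48 h at 37 C; viability read as ATP content by CellTiter-Glo luminescence.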
ELG1 DNA repair – qHTS screen for small molecules that inhibit ELG1-dependent DNA repair in human embryonic kidney (HEK293T) cells expressing luciferase-tagged ELG1; hit rate 2.3% among 330,000; Potency, µM (highest dose often 46.1 µM), without a hit: at the top dose activity change, negative = inhibition, actives largely listed as inhibitors; HEK293T ELG1-luciferase reporter, luminescence, 16 h; DNA damage induced by 5-fluorouridine; further: potency means the concentration at half of the fitted maximal effect; nearly all actives have a fitted effect of over 55% in size
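Cells (2,000 per well) received 5-fluorouridine plus test compound or DMSO and were incubated 16 hr at 37 °C, 5% CO2. Luciferase activity was read by luminescence 30 min after ONE-Glo addition; signal suppression marked inhibition of damage-induced ELG1 function.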
Numbers without * were called inactive; i = inactive; ? = inconclusive; . = no result shown; ! = a repeat was not active; [ ] = remark or other dose. In the library only some 19% were active in any assay of this set; here they are far more common. Unless noted, the call rests on the fitted dose curve; in most records, active means well fitted curve in the direction sought with a large enough effect; inconclusive means small, poorly fitted or top-dose-only effect, or another doubt; inactive means no such curve, though single readings can be large; an effect the other way counts as inactive or inconclusive. Unless noted, on the % scale 0 is the no-effect control and ±100 the full control effect.

SMILES	DT40 TDP1 no CPT	HT1080 IDH1KD tx	IL1B secr inh	HT1080NT lethal	TDP1 cell CPT	ELG1 DNA repair
COc1ccc2nc(NCCO)[nH]c2c1	-15.3%	-1.1%	30.0	-2.7%	-3.7%	-4.9%
CC(=O)c1ccc(S(=O)(=O)N2CCN(C(=O)c3ccc(-n4nc(C)c(Cl)c4C)cc3)CC2)cc1	13µM*	-11.7%	-13.5	-4.6%	16.4µM*	?
O=C(N1CCOCC1)N1CCN(S(=O)(=O)c2cccc([N+](=O)[O-])c2)CC1	19.8%	16.4%	10.8	-2.5%	-14.9%	19.3%
COc1ccccc1C(=O)Nc1ccccc1N1CCCCC1	18.4µM*	-15.2%	-27.6	-4.9%	?	?
CC1=NN(C(N)=S)C(=O)C1N=Nc1cccc(C(=O)O)c1 (stereo unspecified)	16.9%	10.7%	24.0	14.5%	27.9%	-16.3%
CC(=O)c1ccc(NC(=O)CSc2nc(=O)n(Cc3ccccn3)c3c2CCC3)cc1	?	.	.	.	-1.7%	.
CC[C@]12c3[nH]c4ccc(Cl)cc4c3CCN1C(=O)[C@@H](CC(=O)NCC13CC4CC(CC(C4)C1)C3)C[C@@H]2C(=O)N1CCN(C(=O)c2ccco2)CC1	13µM*	18.4µM*	-26.1	?	?	20.6µM*
O=C(NCC1CCCN1S(=O)(=O)c1cccs1)C(=O)Nc1ccc(F)cc1F (stereo unspecified)	?	0.1%	1.0	-3.1%	?	-3.9%
CC1=NN(C(N)=S)C(=O)C1N=Nc1ccc(C)c(Br)c1 (stereo unspecified)	16.4µM*	-13.1%	12.5	-2.0%	13µM*	?
CCN(CC)Cc1c(C(=O)N/N=C/c2c(Cl)cccc2Cl)nnn1-c1nonc1N	-23.6%	5.8%	5.8	5.5%	11.1%	16.4%
Cc1cc(CN2CCCC(N3CCc4ccccc4C3)C2)cc(C)c1O (stereo unspecified)	?	6.1%	-8.7	1.3%	13µM*	1.0%
COc1cc2[nH]c(=O)n(CCC(=O)N3CCN(c4cc(Cl)ccc4C)CC3)c(=O)c2cc1OC	?	?	-7.6	?	?	8.2µM*
Cc1nn2c(=O)cc(COC(=O)c3ccc(S(=O)(=O)N4CCCCC4)cc3)nc2s1	0.0%	3.3%	26.6	8.0%	3.2%	-2.0%
CCN(Cc1nc2ccccc2c(=O)[nH]1)C(=O)c1cccc(OCc2c(C)noc2C)c1	16.4µM*	?	23.5	?	?	?
CN(CC(=O)Nc1ccc(N2CCOCC2)cc1)C(=O)c1cn(-c2ccccc2)nc1-c1ccccc1	?	-0.3%	7.6	-1.9%	10.6%	?
COc1cccc2cc(-c3nnc(Nc4c(F)cccc4F)s3)c(=O)oc12	2.8%	.	.	.	1.5%	.
CC(C)N(C(=O)[C@H]1C[C@H](CC(=O)NCC23CC4CC(CC(C4)C2)C3)C(=O)N2CCc3c([nH]c4ccc(Cl)cc34)[C@]12C)C(C)C	13µM*	?	-75.3*	?	18.4µM*	?
Cc1cccc(-c2nnc(SCC#N)n2-c2cccc(Cl)c2)c1	?	-16.3%	?	-22.1%	?	-9.9%
Cc1cc(C)n(-c2ccc(C(=O)Nc3ccc(C)c(S(=O)(=O)N4CCOCC4)c3)cc2)n1	16.4µM*	?	-87.8*	?	?	?
CCOC(=O)c1c(C)[nH]c(C(=O)OCC(=O)c2c(N)n(C)c(=O)n(C)c2=O)c1C	.	.	.	.	.	0.3%
Nc1cc(OC(=O)c2c(F)cccc2Cl)nn1S(=O)(=O)c1ccccc1	-5.4%	-12.8%	-93.5*	-6.5%	-4.7%	29.8%
COc1cccc(CN2CC(C(=O)N3CCN(c4ccc(Cl)cc4)CC3)CCC2=O)c1 (stereo unspecified)	20.6µM*	-8.0%	i	-12.0%	23.1µM*	-13.0%
CC(=O)Nc1ccc(Nc2nc(-c3ccccc3)nc3ccccc23)cc1	23.1µM*	-27.1%	?	-14.3%	18.4µM*	?
O=C1Nc2ccc(Br)cc2/C1=C/c1ccc(C(=O)O)cc1	.	.	.	.	.	14.8%
COC(=O)c1cc(=O)n(-c2ccccc2)c(=Nc2ccccc2)s1	23.1µM*	?	-58.0*	?	?	?
SMILES	DT40 TDP1 no CPT	HT1080 IDH1KD tx	IL1B secr inh	HT1080NT lethal	TDP1 cell CPT	ELG1 DNA repair
Cc1ccccc1-c1nn2c(=O)cc(CN3CCN(C(=O)c4ccc(C(C)(C)C)cc4)CC3)nc2s1	7.31µM*	.	.	.	8.2µM*	.
CCC(C)(C)n1nnnc1CN1CCN(c2nc3cc(OC)ccc3cc2C#N)CC1	23.1µM*	-16.3%	-55.5*	-12.8%	?	?
Cc1cc(Cl)c2oc(C(=O)N(C)CCCCN3CCOCC3)c(C)c2c1	?	?	-7.3	?	-18.5%	-0.7%
O=C(CCn1cccc(C(F)(F)F)c1=O)Nc1cccc(C(F)(F)F)c1	-18.9%	9.5%	-12.8	19.3%	-10.0%	-22.1%
COc1ccc(C(=O)C[n+]2cc(Br)cc3ccccc32)cc1[N+](=O)[O-]	-8.5%	1.1%	13.2	6.7%	0.5%	-3.2%
COc1ccc(-c2[nH]c3c(c2-c2c(-n4cccc4)n(C)c(=O)[nH]c2=O)c(=O)[nH]c(=O)n3C)cc1F	-15.8%	.	.	.	4.6%	.
NCCNC(=O)c1c(O)c2cccc3c2n(c1=O)CCC3	?	-1.9%	-91.7*	-5.1%	-2.5%	?
COCCNc1nc2ccccc2nc1NS(=O)(=O)c1ccc(C)cc1C	2.6%	4.0%	3.9	0.3%	-5.2%	-16.7%
Cc1ccccc1OCC(=O)NNC(=S)NC(=O)c1ccco1	10µM*	8.91µM*	75.6	?	22.4µM*	16.1%
Cc1c(CCNC=O)cc(C)c2c3c(oc12)CCCC3	?	-0.3%	0.0	0.1%	-59.9%	.
CC1(C(=O)NS(=O)(=O)c2ccccc2)CCN1C(=O)CC1CC1 (stereo unspecified)	-1.8%	12.8%	0.0	20.3%	-3.1%	.
Cc1ccc(NC(=O)CN(C)Cc2c(O)ccc3ccccc23)cc1	?	-0.7%	-101.3*	-8.9%	-7.3%	2.0%
